Source: PubChem BioAssay (NCATS)
Inconclusive results are not listed. Unmarked numbers belong to inactive results. Calls of active or inactive are those of the source. The call rests on the fitted dose curve; in most records, active means well fitted inhibition curve with a large enough effect; inconclusive means small, poorly fitted or top-dose-only effect; inactive means flat fitted curve, though single readings scatter. Bridge positions count the residues as written; N and C are the ends. Square brackets hold non-standard residues; d marks the D form. Peptide text beside a SMILES is read from it. * marks the point of attachment. Ileψ(thiazoline)Cys = CC[C@H](C)[C@H](N)C1=N[C@H](C(=O)*)CS1; d(aIle) = CC[C@H](C)[C@@H](N)C(=O)O; dOrn = NCCC[C@@H](N)C(=O)O

tested on: CP238; test: qHTS profiling for inhibitors of Plasmodium falciparum proliferation (AID 504749); further: nearly all actives have a fitted effect of over 60% in size;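 on activity, negative = inhibition: 0% = DMSO vehicle and full inhibition = artemisinin control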; conditions: P. falciparum in erythrocytes, SYBR Green DNA, 72 h; series mostly up to 12.8 µM; activity, negative = inhibition: at the top concentration
Method in brief: (§1)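 P. falciparum-infected erythrocytes (0.3% parasitemia, 2.5% hematocrit) incubated with compound 72 h at 37 C, 5% CO2. Parasite DNA detected by SYBR Green after lysis, overnight at room temperature; normalised to 0.29 uM artemisinin and DMSO.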
Potency means the concentration at half of the fitted maximal effect.

Compound	activity, negative = inhibition [%]	Potency
O=C(O)COCCN1CCN([C@@H](c2ccccc2)c2ccc(Cl)cc2)CC1	-0.503	–
CCN(CC)CCOC(=O)[C@@H](Cc1cccc2ccccc12)C[C@@H]1CCCO1	-12.5	–
Clc1ccc([C@H](Cn2ccnc2)OCc2c(Cl)cccc2Cl)c(Cl)c1	–	3.55 µM (active)
CC[C@H](CO)NCCN[C@@H](CC)CO	0.327	–

tested on: CP247; test: as above; conditions: P. falciparum in erythrocytes, SYBR Green DNA, 72 h; series mostly up to 12.8 µM; activity, negative = inhibition: at the top concentration
Method in brief: as §1

Compound	activity, negative = inhibition	Potency
C[C@H](CCC(=O)O)[C@H]1CC[C@@H]2[C@@H]3[C@@H](O)C[C@H]4C[C@@H](O)CC[C@@]4(C)[C@H]3CC[C@@]21C	-15.8%	–
CN(C/C=C\c1ccccc1)Cc1cccc2ccccc12	1.49% [at 28.7 µM]	–
CCN(CCCCOC(=O)c1ccc(OC)c(OC)c1)[C@@H](C)Cc1ccc(OC)cc1	-19.6%	–
C[C@H](C(=O)O)c1cccc(Oc2ccccc2)c1	5.55%	–
CC1(C)[C@@H](OC(=O)CCC(=O)O)CC[C@@]2(C)[C@H]1CC[C@@]1(C)[C@H]2C(=O)C=C2[C@H]3C[C@](C)(C(=O)O)CC[C@]3(C)CC[C@@]21C	-16%	–
CCOC(=O)O[C@@H](C)OC(=O)[C@@H]1N2C(=O)[C@@H](NC(=O)[C@@H](N)c3ccccc3)[C@H]2SC1(C)C	7.87%	–
Cc1ccsc1/C=C\C1=NCCCN1C	-10.3%	–
C#C[C@]1(O)CC[C@@H]2[C@H]3CCC4=CCCC[C@@H]4[C@@H]3CC[C@@]21C	5.77%	–
CC[C@H](C)[C@H](N)C1=N[C@H](C(=O)N[C@@H](CC(C)C)C(=O)N[C@@H](CCC(=O)O)C(=O)N[C@@H](C(=O)N[C@H]2CCCCNC(=O)[C@@H](CC(N)=O)NC(=O)[C@@H](CC(=O)O)NC(=O)[C@@H](Cc3cnc[nH]3)NC(=O)[C@@H](Cc3ccccc3)NC(=O)[C@@H]([C@@H](C)CC)NC(=O)[C@@H](CCCN)NC2=O)[C@@H](C)CC)CS1 ({Ileψ(thiazoline)Cys}-LE[d(aIle)]K[dOrn][d(aIle)][dF][dH][dD][dN]; lactam 4-C)	9.03%	–
O=C(O)COCCN1CCN([C@@H](c2ccccc2)c2ccc(Cl)cc2)CC1	4.04%	–
CCN(CC)CCOC(=O)[C@@H](Cc1cccc2ccccc12)C[C@@H]1CCCO1	-1.21%	–
Clc1ccc([C@H](Cn2ccnc2)OCc2c(Cl)cccc2Cl)c(Cl)c1	–	3.16 µM (active)
CC[C@H](CO)NCCN[C@@H](CC)CO	4.7%	–

tested on: CP250; test: as above; conditions: P. falciparum in erythrocytes, SYBR Green DNA, 72 h; series mostly up to 12.8 µM; activity, negative = inhibition: at the top concentration
Method in brief: as §1

Compound	activity, negative = inhibition	Potency
CN1CCO[C@H](c2ccccc2)c2ccccc2C1	-11.7%	–
C[C@H](CCC(=O)O)[C@H]1CC[C@@H]2[C@@H]3[C@@H](O)C[C@H]4C[C@@H](O)CC[C@@]4(C)[C@H]3CC[C@@]21C	-20.9%	–
CN(C/C=C\c1ccccc1)Cc1cccc2ccccc12	8.71% [at 28.7 µM]	–
CCN(CCCCOC(=O)c1ccc(OC)c(OC)c1)[C@@H](C)Cc1ccc(OC)cc1	-8.19%	–
C[C@H](C(=O)O)c1cccc(Oc2ccccc2)c1	10.1%	–
CC1(C)[C@@H](OC(=O)CCC(=O)O)CC[C@@]2(C)[C@H]1CC[C@@]1(C)[C@H]2C(=O)C=C2[C@H]3C[C@](C)(C(=O)O)CC[C@]3(C)CC[C@@]21C	-6.73%	–
CCOC(=O)O[C@@H](C)OC(=O)[C@@H]1N2C(=O)[C@@H](NC(=O)[C@@H](N)c3ccccc3)[C@H]2SC1(C)C	0.921%	–
Cc1ccsc1/C=C\C1=NCCCN1C	-6.34%	–
C#C[C@]1(O)CC[C@@H]2[C@H]3CCC4=CCCC[C@@H]4[C@@H]3CC[C@@]21C	-1.36%	–
CC[C@H](C)[C@H](N)C1=N[C@H](C(=O)N[C@@H](CC(C)C)C(=O)N[C@@H](CCC(=O)O)C(=O)N[C@@H](C(=O)N[C@H]2CCCCNC(=O)[C@@H](CC(N)=O)NC(=O)[C@@H](CC(=O)O)NC(=O)[C@@H](Cc3cnc[nH]3)NC(=O)[C@@H](Cc3ccccc3)NC(=O)[C@@H]([C@@H](C)CC)NC(=O)[C@@H](CCCN)NC2=O)[C@@H](C)CC)CS1 ({Ileψ(thiazoline)Cys}-LE[d(aIle)]K[dOrn][d(aIle)][dF][dH][dD][dN]; lactam 4-C)	8.8%	–
O=C(O)COCCN1CCN([C@@H](c2ccccc2)c2ccc(Cl)cc2)CC1	2.38%	–
CCN(CC)CCOC(=O)[C@@H](Cc1cccc2ccccc12)C[C@@H]1CCCO1	-3.96%	–
Clc1ccc([C@H](Cn2ccnc2)OCc2c(Cl)cccc2Cl)c(Cl)c1	–	2.51 µM (active)
CC[C@H](CO)NCCN[C@@H](CC)CO	-8.16%	–

tested on: CP252; test: as above; conditions: P. falciparum in erythrocytes, SYBR Green DNA, 72 h; series mostly up to 12.8 µM; activity, negative = inhibition: at the top concentration
Method in brief: as §1

Compound	activity, negative = inhibition	Potency
CN1CCO[C@H](c2ccccc2)c2ccccc2C1	-20.9%	–
C[C@H](CCC(=O)O)[C@H]1CC[C@@H]2[C@@H]3[C@@H](O)C[C@H]4C[C@@H](O)CC[C@@]4(C)[C@H]3CC[C@@]21C	-20.5%	–
CN(C/C=C\c1ccccc1)Cc1cccc2ccccc12	-0.581% [at 28.7 µM]	–
CCN(CCCCOC(=O)c1ccc(OC)c(OC)c1)[C@@H](C)Cc1ccc(OC)cc1	-6.91%	–
CCC(=O)OCC(=O)[C@@]1(OC(=O)CC)[C@H](C)C[C@@H]2[C@@H]3[C@H]([C@@H](O)C[C@@]21C)[C@]1(C)C=CC(=O)C=C1C[C@@H]3Cl	-8.6%	–
C[C@H](C(=O)O)c1cccc(Oc2ccccc2)c1	1.88%	–
CC1(C)[C@@H](OC(=O)CCC(=O)O)CC[C@@]2(C)[C@H]1CC[C@@]1(C)[C@H]2C(=O)C=C2[C@H]3C[C@](C)(C(=O)O)CC[C@]3(C)CC[C@@]21C	-1.17%	–
CCOC(=O)O[C@@H](C)OC(=O)[C@@H]1N2C(=O)[C@@H](NC(=O)[C@@H](N)c3ccccc3)[C@H]2SC1(C)C	0.549%	–
Cc1ccsc1/C=C\C1=NCCCN1C	0.733%	–
Cc1cccc(CN2CCN([C@@H](c3ccccc3)c3ccc(Cl)cc3)CC2)c1	-13.6%	–
C#C[C@]1(O)CC[C@@H]2[C@H]3CCC4=CCCC[C@@H]4[C@@H]3CC[C@@]21C	-4.04%	–
CC[C@H](C)[C@H](N)C1=N[C@H](C(=O)N[C@@H](CC(C)C)C(=O)N[C@@H](CCC(=O)O)C(=O)N[C@@H](C(=O)N[C@H]2CCCCNC(=O)[C@@H](CC(N)=O)NC(=O)[C@@H](CC(=O)O)NC(=O)[C@@H](Cc3cnc[nH]3)NC(=O)[C@@H](Cc3ccccc3)NC(=O)[C@@H]([C@@H](C)CC)NC(=O)[C@@H](CCCN)NC2=O)[C@@H](C)CC)CS1 ({Ileψ(thiazoline)Cys}-LE[d(aIle)]K[dOrn][d(aIle)][dF][dH][dD][dN]; lactam 4-C)	5.38%	–
O=C(O)COCCN1CCN([C@@H](c2ccccc2)c2ccc(Cl)cc2)CC1	-1.36%	–
CCN(CC)CCOC(=O)[C@@H](Cc1cccc2ccccc12)C[C@@H]1CCCO1	-15.7%	–
Clc1ccc([C@H](Cn2ccnc2)OCc2c(Cl)cccc2Cl)c(Cl)c1	–	3.16 µM (active)
C[C@@H](CNC1CCCCC1)OC(=O)c1ccccc1	-19%	–
CC[C@H](CO)NCCN[C@@H](CC)CO	10.9%	–
